Results published in PubChem BioAssay (NCATS).
Records with an inconclusive call do not appear. Unless noted, calls come from the whole dose curve; as a rule, active = well fitted curve in either direction with a large enough effect (not every such curve was filed as active); inconclusive = small, poorly fitted or top-dose-only effect, or another doubt; inactive = flat fitted curve, though single readings scatter.

Tests used:
[1] = AP1 Signaling Pathway (AID 357); settings: ME-180 AP-1-bla reporter, EGF-induced, beta-lactamase ratio, 5 h; at 17.2 µM (top of the series) unless noted;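 note: ME-180 reporter cells stimulated with EGF at its EC50 level; % is set by controls: 0 for no effect and ±100 for the full control effect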
Procedure, shortened: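 Read-out was the 460nm/530nm emission ratio (excitation 405nm) after CCF4 loading for 2.5 hours at room temperature. Cells carried an AP-1-driven beta-lactamase reporter, were stimulated with EC50 EGF plus compound for 5 hours, and AC50 values came from titrations.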

[2] = Stat Signaling Pathway (AID 446); settings: ME-180 SIE beta-lactamase reporter, IL-6 stimulated, 5 h; at 17.2 µM (top of the series) unless noted;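 note: ME-180 cervical cancer cells given 40 pM IL-6 alongside compound; SIE-controlled beta-lactamase reporter measured as 460/530 nm FRET emission ratio; % is set by controls: 0 for no effect and ±100 for the full control effect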
Procedure, shortened: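 ME-180 cells carrying a SIE-driven beta-lactamase reporter are stimulated with 40 pM IL-6 for 5 h at 37C in the presence of compound. The 460/530 nm FRET substrate ratio is read after 2.5 h at RT. Data are normalised to 300 pM IL-6 and to 125 nM JAK inhibitor controls.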

[3] = target: Glucocorticoid receptor (Homo sapiens) (UniProt P04150); experiment: GR-GFP Redistribution (AID 450;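 active = compounds whose dose series gives a full or clear partial fitted curve of increased nuclear translocation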; note: potency is the fitted concentration of half-maximal effect)
Chain of Glucocorticoid receptor (Homo sapiens) (P04150 whole entry, looked up): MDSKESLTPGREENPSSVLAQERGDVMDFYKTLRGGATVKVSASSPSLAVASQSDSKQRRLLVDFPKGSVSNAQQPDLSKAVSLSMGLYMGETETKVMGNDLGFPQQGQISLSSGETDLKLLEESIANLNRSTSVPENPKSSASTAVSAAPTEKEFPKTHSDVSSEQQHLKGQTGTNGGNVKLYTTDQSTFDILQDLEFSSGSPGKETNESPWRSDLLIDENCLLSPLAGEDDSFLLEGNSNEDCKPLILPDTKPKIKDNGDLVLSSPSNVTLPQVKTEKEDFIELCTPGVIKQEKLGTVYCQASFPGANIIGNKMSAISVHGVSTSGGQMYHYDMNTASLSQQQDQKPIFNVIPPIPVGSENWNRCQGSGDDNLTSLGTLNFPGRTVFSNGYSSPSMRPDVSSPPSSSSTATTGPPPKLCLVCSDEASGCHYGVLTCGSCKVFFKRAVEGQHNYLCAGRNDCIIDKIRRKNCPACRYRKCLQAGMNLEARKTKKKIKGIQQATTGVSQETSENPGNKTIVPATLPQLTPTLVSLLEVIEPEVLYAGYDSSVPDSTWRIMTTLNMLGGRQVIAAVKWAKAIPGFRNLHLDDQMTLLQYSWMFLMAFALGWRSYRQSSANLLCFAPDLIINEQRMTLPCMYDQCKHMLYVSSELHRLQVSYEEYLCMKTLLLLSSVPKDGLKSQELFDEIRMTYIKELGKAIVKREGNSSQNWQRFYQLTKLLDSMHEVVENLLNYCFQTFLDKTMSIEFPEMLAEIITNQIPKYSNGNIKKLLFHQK

Cc1ccc(NC(=O)CSC2=C(C#N)C(c3ccco3)C3=C(CCCC3=O)N2)cc1 (configuration not stated)
inactive: activity change, negative = inhibition [1] -26.3% | activity, negative = inhibition [2] 30.5% | Potency [3] > 20.6 µM

Cc1cccn2c(=O)c3cc(C(N)=S)c(=N)n(CCCOC(C)C)c3nc12
inactive: activity change, negative = inhibition [1] -0.111% | activity, negative = inhibition [2] 13.3% | Potency [3] > 20.6 µM

CC(C)Sc1nnc2n(CCc3ccccc3)c(=O)c3c4c(sc3n12)COC(C)(C)C4
inactive: activity change, negative = inhibition [1] -19.5% | activity, negative = inhibition [2] -3.01% | Potency [3] > 20.6 µM

C=C1c2cc(OC)ccc2NC(=O)N1CC
inactive: activity change, negative = inhibition [1] 13.3% | activity, negative = inhibition [2] 1.02% | Potency [3] > 20.6 µM

O=C(c1ccc(F)cc1)N1CCC(N2CCCCCC2)CC1
inactive: activity change, negative = inhibition [1] -5.56% | activity, negative = inhibition [2] -3.47% | Potency [3] > 20.6 µM

CSc1nncc(=O)[nH]1
inactive: activity change, negative = inhibition [1] 16.2% | activity, negative = inhibition [2] -3.78% | Potency [3] > 20.6 µM

O=C1C=C(N2CCN(C3=CC(=O)CCC3)CC2)CCC1
inactive: activity change, negative = inhibition [1] 20.4% | activity, negative = inhibition [2] 13.1% | Potency [3] > 20.6 µM

Oc1ccc(Br)cc1-c1cc(-c2ccccc2F)[nH]n1
inactive: activity change, negative = inhibition [1] 13.3% | activity, negative = inhibition [2] -0.726% | Potency [3] > 20.6 µM

CCN(CC)c1ccc(C2Nc3cccc4cccc(c34)N2)c(O)c1
inactive: activity change, negative = inhibition [1] -17.3% | activity, negative = inhibition [2] -17.7% | Potency [3] > 20.6 µM

Cc1ccc(-n2ncc3c(N4CCC(C(N)=O)CC4)ncnc32)c(C)c1
inactive: activity change, negative = inhibition [1] 5.42% | activity, negative = inhibition [2] -2.42% | Potency [3] > 20.6 µM

Cc1cc(C)c(NC(=O)OCCN2CCOCC2)c(C)c1
inactive: activity change, negative = inhibition [1] 4.21% | activity, negative = inhibition [2] 5.25% | Potency [3] > 20.6 µM

CCCCNC(=O)C(C#N)c1nc2ccccc2nc1N1CCN(c2ccccc2F)CC1 (configuration not stated)
inactive: activity change, negative = inhibition [1] -4.46% | activity, negative = inhibition [2] 0.859% | Potency [3] > 20.6 µM

C=CCNc1nc(N2CCCCC2)c(C#N)c2c1CN(Cc1ccccc1)CC2
inactive: activity change, negative = inhibition [1] 1.37% | activity, negative = inhibition [2] -3.92% | Potency [3] > 20.6 µM

COc1cc(-c2nn3c(-c4ccccn4)nnc3s2)cc(OC)c1OC
inactive: activity change, negative = inhibition [1] 1.69% | activity, negative = inhibition [2] 1.47% | Potency [3] > 20.6 µM

Cc1nc(/N=C(\N)Nc2ccccc2)nc2ccccc12
inactive: activity change, negative = inhibition [1] -14.5% | activity, negative = inhibition [2] -26.3% | Potency [3] > 20.6 µM

C=CCSc1nnc2n(-c3ccccc3OC)c(=O)c3c4c(sc3n12)CCC4
inactive: activity change, negative = inhibition [1] 7% | activity, negative = inhibition [2] 6.42% | Potency [3] > 20.6 µM

COc1ccc(CCn2c(=N)c(C(=O)NCc3ccco3)cc3c(=O)n4ccccc4nc32)cc1OC
inactive: activity change, negative = inhibition [1] -14.6% | activity, negative = inhibition [2] -2.08% | Potency [3] > 20.6 µM

Cc1nn2cnc3sc4c(c3c2nc1=O)CCCC4
inactive: activity change, negative = inhibition [1] 10.1% | activity, negative = inhibition [2] -8.12% | Potency [3] > 20.6 µM

CN(C)CCCOC(=O)c1ccc(Cl)cc1Cl
inactive: activity change, negative = inhibition [1] 13.3% | activity, negative = inhibition [2] 2.76% | Potency [3] > 20.6 µM

CCOC(=O)c1[nH]c2ccc(F)cc2c1N=C(C)N(CC)CC
inactive: activity change, negative = inhibition [1] 4.09% | activity, negative = inhibition [2] 5.12% | Potency [3] > 20.6 µM

CCN(CC)CCNc1nc(-c2ccco2)c2c(c1C#N)CC(C)(C)OC2
inactive: activity change, negative = inhibition [1] 12.8% | activity, negative = inhibition [2] 14.7% | Potency [3] > 20.6 µM

CN1C2C=C3C(C#N)=C(N)C(C#N)(C#N)[C@@H](c4ccc(Cl)cc4)[C@@H]3C1CC2 (some centres not stated)
inactive: activity change, negative = inhibition [1] -8.82% | activity, negative = inhibition [2] 5.5% | Potency [3] > 20.6 µM

CC1CN(C2CCN(C(=O)c3ccccc3)CC2)CC(C)O1 (configuration not stated)
inactive: activity change, negative = inhibition [1] -5.21% | activity, negative = inhibition [2] 3.62% | Potency [3] > 20.6 µM

CCC(=O)Oc1ccc(C(CC)C(CC)c2ccc(OC(=O)CC)cc2)cc1 (configuration not stated)
inactive: activity change, negative = inhibition [1] -8.93% | activity, negative = inhibition [2] -3.77% | Potency [3] > 20.6 µM

C=CCOC(=O)C(C#N)c1nc2ccccc2nc1N1CCC(C(=O)OCC)CC1 (configuration not stated)
inactive: activity change, negative = inhibition [1] -17.2% | activity, negative = inhibition [2] -10.4% | Potency [3] > 20.6 µM

COc1ccc(N2CCN(c3oc(COc4ccc(Cl)cc4)nc3C#N)CC2)cc1
inactive: activity change, negative = inhibition [1] -27.6% | activity, negative = inhibition [2] 11.6% | Potency [3] > 20.6 µM

COCCCn1cnc2c(c1=O)c1nc3ccccc3nc1n2CCc1ccccc1
inactive: activity change, negative = inhibition [1] -15.7% | activity, negative = inhibition [2] -9.66% | Potency [3] > 20.6 µM

Nc1c2c(nc3ccccc13)N(C1CCCCC1)CC2
inactive: activity change, negative = inhibition [1] 13.8% | activity, negative = inhibition [2] 16.7% | Potency [3] > 20.6 µM

COCc1n[nH]c(=S)n1-c1cccc2ccccc12
inactive: activity change, negative = inhibition [1] -1.13% | activity, negative = inhibition [2] 0.355% | Potency [3] > 20.6 µM

CCCc1nc(NC2CCCCC2)c(C#N)c2c1COC(C)(C)C2
inactive: activity change, negative = inhibition [1] 16.4% | activity, negative = inhibition [2] 25.5% | Potency [3] > 20.6 µM

CCCCC(=O)C1CCN(Cc2ccccc2)CC1
inactive: activity change, negative = inhibition [1] 4.33% | activity, negative = inhibition [2] 3.33% | Potency [3] > 20.6 µM

COc1ccc(/C=C/C2=NC(=C\N(C)C)/C(=O)O2)cc1
inactive: activity change, negative = inhibition [1] -4.1% | activity, negative = inhibition [2] -0.663% | Potency [3] > 20.6 µM

COc1ccc(C2/C(=C(\O)c3ccc4c(c3)OCCO4)C(=O)C(=O)N2CCCN(C)C)cc1 (configuration not stated)
inactive: activity change, negative = inhibition [1] 8.31% | activity, negative = inhibition [2] 2.89% | Potency [3] > 20.6 µM

CCc1nnc(NC(=O)CSc2nc(C)c3c(c2C#N)CCCC3)s1
inactive: activity change, negative = inhibition [1] -12.7% | activity, negative = inhibition [2] -23.4% | Potency [3] > 20.6 µM
